The chains are these.
B1: VH:VL chains; a variant is named by its letters at X, in order (parent)
chain 1: QVQLVQSGAEVKKPGASVKVSCKASGYTFTDYXMHWVRQAPGQGLEWMGXVNPNXXXTTYNQKFEGRVTMTTDTSTSTAYMELRSLRSDDTAVYYCARXNXLDXWGQGTTVTVSS
chain 2: DIQMTQSPSSLSASVGDRVTITCSVSSSVSSIYLHWYQQKPGKAPKLLIYSTSNLASGVPSRFSGSGSGTDFTLTISSLQPEDFATYYCQVYSGYPLTFGGGTKVEIK

The other results are listed elsewhere or left out. How many sequences the whole screen found active is unknown.

Variants of B1 are the subject of this experiment. The experiment is described as follows: yeast display scFab, FACS + sequencing. Conditions: with MET. The method, boiled down: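 Heavy-chain CDR mutant scFab yeast surface library, enriched by two magnetic rounds on HGFR-Fc-coated Protein A beads and then by FACS. Cells were labelled with 1 nM HGFR-Fc in PBSB with 1% milk and anti-Myc for 3 h at room temperature, and the top 50% antigen-positive cells were gated. Round-3 sorted and input populations were deep sequenced in two replicates. Antigen binding call: positive if a sequence occurred in both antigen-positive samples, negative if it occurred only in input.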
Regarding SEARSSGY, the antigen binding call is “no binding”.

Turning to VTGEDSSD, the antigen binding call is “no binding”.

For DRGGDDAD, the antigen binding call is reported as “no binding”.

For DRGGDVSD, the antigen binding call is reported as “no binding”.

With FRGESSAD, the antigen binding call is reported as “binds”.

As to FRGGDSAD, the antigen binding call was “binds”.

For the variant FRGESSWD, the antigen binding call is listed as “binds”.

For the variant VKGGNVGV, the antigen binding call is recorded as “no binding”.

Consider DRRRGSGA, for which the antigen binding call is on record as “no binding”.

On to FRRRGAVA, for which the antigen binding call is listed as “binds”.

FRRRGAAA: the antigen binding call is given as “binds”.

Consider SRRRGSAA, for which the antigen binding call is listed as “binds”.

FRRRGSAA: the antigen binding call is reported as “binds”.

VETEGDGF: the antigen binding call is reported as “no binding”.

As to VETGNSLV, the antigen binding call is “no binding”.

Take FRRGGAAA: the antigen binding call was “binds”.

As for FKARGASV, the antigen binding call is “binds”.

As to FKTKNYVV, the antigen binding call was “no binding”.

Turning to FKGEGSLV, the antigen binding call is listed as “no binding”.

For FKRRSASV, the antigen binding call is “no binding”.

As for FKKKDASV, the antigen binding call is “binds”.

Regarding FKGEGDGV, the antigen binding call is recorded as “no binding”.

Regarding FKARGALV, the antigen binding call is “binds”.

As to FKGEGYGV, the antigen binding call was “no binding”.

Turning to SKTKSDAV, the antigen binding call is listed as “no binding”.

Turning to YKEGGAGD, the antigen binding call is listed as “binds”.

In the case of YKEGGSGD, the antigen binding call is listed as “binds”.

For DKEGGAAD, the antigen binding call was “no binding”.

For DKEGGSLD, the antigen binding call was “no binding”.

With YAEESAGD, the antigen binding call is listed as “no binding”.

Take DATGGDAD: the antigen binding call is reported as “no binding”.

For DTKAASGV, the antigen binding call is listed as “no binding”.

Take VEAGDDVV: the antigen binding call is on record as “no binding”.

For the variant SRRGGYVS, the antigen binding call is “no binding”.

Consider YRRGDAGS, for which the antigen binding call is “binds”.

Regarding YRRGSAGS, the antigen binding call is reported as “binds”.

Regarding YRRGSASS, the antigen binding call is “binds”.

With SRRGSASS, the antigen binding call was “binds”.

On to DRAGDAGS, for which the antigen binding call was “no binding”.

On to SRKKGDGS, for which the antigen binding call was “no binding”.

As for VEGGTDVV, the antigen binding call was “no binding”.

Regarding VATGSSGA, the antigen binding call is on record as “no binding”.

With YRRGGSGS, the antigen binding call was “binds”.

On to YRRGSSGS, for which the antigen binding call was “binds”.

On to YAEKDFGV, for which the antigen binding call was “no binding”.

Turning to ATAGSAAV, the antigen binding call is given as “no binding”.

Consider VKGRAYGV, for which the antigen binding call was “no binding”.

For VEGGGYGV, the antigen binding call was “no binding”.

With YRAGGVAV, the antigen binding call is on record as “binds”.

With VRGRGYGV, the antigen binding call was “binds”.

For VRGRGVAV, the antigen binding call is recorded as “binds”.

With VRKGGVAV, the antigen binding call is given as “no binding”.

As for VEGRGDAV, the antigen binding call was “no binding”.

With YRGRGVAV, the antigen binding call was “binds”.

For the variant VRGTGVAV, the antigen binding call is “no binding”.

Regarding VTTKGDVF, the antigen binding call is recorded as “no binding”.

As for SEARSYVV, the antigen binding call is recorded as “no binding”.

For the variant DTREGDAV, the antigen binding call is “no binding”.

With VKAKGAAA, the antigen binding call was “binds”.

With VKAGSAAA, the antigen binding call is listed as “binds”.

As to VEGGGAAA, the antigen binding call is “no binding”.

Turning to VKAGSDVA, the antigen binding call is given as “no binding”.

In the case of YKAGDDGA, the antigen binding call was “no binding”.

As for VEAGDAAA, the antigen binding call is reported as “no binding”.

Regarding YKAKGAAA, the antigen binding call is on record as “binds”.

Turning to YKAGDAAA, the antigen binding call is “binds”.

As for DAGGGAVA, the antigen binding call is reported as “no binding”.

As for VTKETFSF, the antigen binding call is recorded as “no binding”.

Consider YEGGTDGA, for which the antigen binding call is reported as “no binding”.

Regarding STTRGAVA, the antigen binding call was “no binding”.

Regarding ATTRGAVA, the antigen binding call is “no binding”.

With VKARNDLV, the antigen binding call is “no binding”.

On to YRGRDDWF, for which the antigen binding call is on record as “no binding”.

Regarding YRGRDASF, the antigen binding call is on record as “binds”.

As for YRGRDAGF, the antigen binding call is “binds”.

As to DAGKGSVD, the antigen binding call is “no binding”.

With STATADWV, the antigen binding call is reported as “no binding”.

As to VKGRADVD, the antigen binding call is on record as “no binding”.

Consider FRGRGVGD, for which the antigen binding call was “binds”.

As for FAGRGVGD, the antigen binding call is given as “no binding”.

Consider FAGGGDGD, for which the antigen binding call was “no binding”.

In the case of YRGRGVGD, the antigen binding call is on record as “binds”.

SAGRGVGS: the antigen binding call is “no binding”.

Take FRGRGDGD: the antigen binding call is recorded as “binds”.

For YRGRGVGS, the antigen binding call is “binds”.

With YTGEDAVA, the antigen binding call is given as “no binding”.

Consider FRGRGDGY, for which the antigen binding call is recorded as “binds”.

Take DRGRGDVV: the antigen binding call is given as “no binding”.

Turning to DGGRGDVV, the antigen binding call is “no binding”.

For the variant FRGRGDVV, the antigen binding call was “binds”.

As to FRGRGDVD, the antigen binding call was “binds”.

For YRGRGVSS, the antigen binding call was “binds”.

Take FRGKADVD: the antigen binding call is “no binding”.

In the case of AATTSFVV, the antigen binding call is “no binding”.

As for FRGRSYVD, the antigen binding call was “no binding”.

On to YRGKGVGD, for which the antigen binding call is given as “binds”.

As to FRGRGSVD, the antigen binding call is listed as “binds”.

Take AATTDAGD: the antigen binding call is given as “no binding”.

In the case of DGAKGDGV, the antigen binding call is given as “no binding”.

Turning to SRRRGAWY, the antigen binding call is on record as “binds”.

On to ARRRGAWY, for which the antigen binding call is on record as “binds”.

Take ARTRTAWY: the antigen binding call is listed as “no binding”.

YKGRGSVY: the antigen binding call is listed as “binds”.

For the variant FRGRGALY, the antigen binding call is listed as “binds”.

As to SKGRADVY, the antigen binding call is reported as “no binding”.

Regarding SKGRSDVY, the antigen binding call is given as “no binding”.

With SKGRGAVY, the antigen binding call is given as “binds”.

In the case of YRGRGSVY, the antigen binding call is given as “binds”.

On to VKGRTSVY, for which the antigen binding call is given as “no binding”.

For the variant YTEAADGA, the antigen binding call is listed as “no binding”.

Turning to VRAGADWY, the antigen binding call was “no binding”.

Consider VAKKNASF, for which the antigen binding call is on record as “no binding”.

With FRGRDALY, the antigen binding call is “binds”.

With YRGRGFVY, the antigen binding call is recorded as “binds”.

For YKGRGFVY, the antigen binding call is “no binding”.

Take FKEAGAVY: the antigen binding call is “no binding”.

Take FKGRGAVY: the antigen binding call is on record as “binds”.

As to FRTRDSGY chain 1 V68I, the antigen binding call was “no binding”.

For FKGGGAVY, the antigen binding call is reported as “no binding”.

For the variant FRGRDSGY, the antigen binding call is “binds”.

For FRGRDYGY, the antigen binding call is “no binding”.

As for ARAGSFWA, the antigen binding call is listed as “no binding”.

Turning to FRGRGAVY, the antigen binding call is reported as “binds”.

As to FRGGSAVY, the antigen binding call was “binds”.

In the case of FRGGSVGY, the antigen binding call is listed as “no binding”.

For FTEGDSGY, the antigen binding call is on record as “no binding”.

Take FRTEGSGY: the antigen binding call is “binds”.

YKGRGSVD: the antigen binding call is recorded as “binds”.

For the variant YRGANVVY, the antigen binding call is on record as “no binding”.

FRGRGSVY: the antigen binding call is given as “binds”.

In the case of YRGRGVVY, the antigen binding call was “binds”.

Consider YAGRGDVY, for which the antigen binding call is listed as “no binding”.

Turning to AGRGADLS, the antigen binding call is “no binding”.

Take YTGTSAWA: the antigen binding call is recorded as “no binding”.

YKGAAFWA: the antigen binding call is listed as “no binding”.

On to YKGAGAWA, for which the antigen binding call is on record as “binds”.

Take YRGAGAWA: the antigen binding call is “binds”.

For the origin of these results see the emibetuzumab library of Makowski et al. (2022).
